Data as given in PubChem BioAssay (EPA / NIEHS).
The source made the active and inactive calls. The calls were made as follows: active = hit-call score of the fitted dose curve at least 0.9, where 1 is the maximum; inactive = score below 0.9.

Assay: ATG_ISRE_CIS: Attagene CIS-FACTORIAL HepG2 Assay for human Interferon Regulatory Factor 1 (IRF1) binding to an Interferon-Stimulated Response Element (ISRE) (AID 2282948)
Conditions: HepG2 ISRE cis-reporter (Attagene), mRNA transcription readout; actives raise or lower the signal
Outline: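 Transfected HepG2 (multiple reporter transcription units, cis elements) dosed 24 h. RNA → oligo(dT) RT → PCR → 6-FAM primer extension → HpaI → CE. DMSO = negative control/baseline.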

SMILES | outcome | AC50
O=P(O)(O)Oc1ccccc1 | inactive | –
FC(F)=C(F)OC(F)(F)C(F)(F)C(F)(F)F | inactive | –
NC(=O)NNC(N)=O | inactive | –
CC(=O)CC(N)=O | inactive | –
CC(=O)OC(C)C | inactive | –
CCOC(=O)c1ccccc1C(=C1C=C(Br)C(=O)C(Br)=C1)c1cc(Br)c(O)c(Br)c1 | – | 28.8 µM (active)
CC=CC(F)(F)C(F)(F)C(F)(F)F | inactive | –
C#CC1(O)CC[C@H]2[C@@H]3CCC4=CCCC[C@@H]4[C@H]3CC[C@@]21C (stereo not given in full) | inactive | –
CCOC(=O)NNc1nncc2ccccc12 | inactive | –
CCCCCCCCCCCCCCCC[N+](C)(C)CC | – | 9.27 µM (active)
C[Si](C)(C)O[Si](O)(O)O | inactive | –
Oc1ccc(Cl)cc1Cc1cc(Cl)ccc1O | inactive | –
O=[N+]([O-])C1(Br)COCOC1 | – | 52.5 µM (active)
COC(=O)/C=C/C(C)=C\C=C\C(C)=C\C=C\C=C(C)\C=C\C=C(C)\C=C\C(=O)O | inactive | –
c1ccc(CCCc2ccncc2)cc1 | inactive | –

Assay: ATG_M_32_CIS: Attagene CIS-FACTORIAL HepG2 Assay for M32 Transcription Factor (Internal Marker) (AID 2282949);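 also: background control marker of the multiplexed CIS panel rather than a real target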
Conditions: HepG2 Attagene cis-factorial M32 reporter, mRNA; actives raise or lower the signal
Outline: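 Internal background marker read-out: RT-PCR/capillary electrophoresis fluorescence of reporter transcripts from transiently transfected HepG2 cells after 24 h chemical exposure. Activity fitted bidirectionally relative to DMSO negative control.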

SMILES | outcome
NC(=O)c1ccccc1O | inactive
C=CCOc1c(Br)cc(Br)cc1Br | inactive
CCc1c(C(=O)O)c(=O)cnn1-c1ccc(Cl)cc1 | inactive
CCCCCCCCCCCCCCCC(=O)OCC | inactive
C=CC(=O)OCCOC1C2CCC1C1CC=CC12 (stereo not given) | inactive
C=COCCCC | inactive
O=C1CCCCCCCCCCCCCCCO1 | inactive
CCCCCCCC[N+](C)(CCCCCCCC)CCCCCCCC | inactive
CC(=O)[C@@]1(O)CC[C@H]2[C@@H]3C[C@H](C)C4=CC(=O)C=C[C@]4(C)[C@@]3(F)[C@@H](O)C[C@@]21C | inactive
O=Nc1ccc(O)cc1 | inactive
Cc1ccc(C2OC[C@@H]3OC(c4ccc(C)cc4)O[C@H]([C@H](O)CO)[C@@H]3O2)cc1 (stereo not given in full) | inactive
C1=CCCC1 | inactive
C=CC(=O)OCC(Br)CBr (stereo not given) | inactive
NNC(=O)c1cccc(C(=O)NN)c1 | inactive
CCCC(C)CCC(C)=O (stereo not given) | inactive
CCN(CCC#N)c1ccc(N=Nc2c(Cl)cc([N+](=O)[O-])cc2Cl)cc1 | inactive
COC(F)(F)C(F)(C(F)(F)F)C(F)(F)F | inactive
CCc1nccnc1C | inactive
O=[N+]([O-])c1ccc(CO)cc1 | inactive
C=C(C)CCO | inactive

SMILES | outcome
O=S(=O)(O)c1cc(S(=O)(=O)O)c2ccc3c(S(=O)(=O)O)cc(S(=O)(=O)O)c4ccc1c2c43 | inactive
CC(C)=CCC/C(C)=C\C#N | inactive
Nc1nc2ccccc2[nH]1 | inactive
CC=C1CC2C=CC1C2 (stereo not given) | inactive
CC(C)c1ccc2c(C(C)C)cc(C(C)C)c(S(=O)(=O)O)c2c1 | inactive
O=P(O)(O)Oc1ccccc1 | inactive
FC(F)=C(F)OC(F)(F)C(F)(F)C(F)(F)F | inactive
NC(=O)NNC(N)=O | inactive
CC(=O)CC(N)=O | inactive
CC(=O)OC(C)C | inactive
CCOC(=O)c1ccccc1C(=C1C=C(Br)C(=O)C(Br)=C1)c1cc(Br)c(O)c(Br)c1 | inactive
CC=CC(F)(F)C(F)(F)C(F)(F)F | inactive
C#CC1(O)CC[C@H]2[C@@H]3CCC4=CCCC[C@@H]4[C@H]3CC[C@@]21C (stereo not given in full) | inactive
CCOC(=O)NNc1nncc2ccccc12 | inactive
CCCCCCCCCCCCCCCC[N+](C)(C)CC | inactive
C[Si](C)(C)O[Si](O)(O)O | inactive
Oc1ccc(Cl)cc1Cc1cc(Cl)ccc1O | inactive
O=[N+]([O-])C1(Br)COCOC1 | inactive
COC(=O)/C=C/C(C)=C\C=C\C(C)=C\C=C\C=C(C)\C=C\C=C(C)\C=C\C(=O)O | inactive
c1ccc(CCCc2ccncc2)cc1 | inactive

Assay: ATG_M_06_CIS: Attagene CIS-FACTORIAL HepG2 Assay for M06 Transcription Factor (Internal Marker) (AID 2282950)
Conditions: HepG2 Attagene CIS-FACTORIAL M06 internal marker reporter; actives raise or lower the signal
Outline: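 Internal background marker within multiplexed cis-reporter HepG2 system. Cells transiently transfected, dosed 24 h; reporter mRNA measured by RT-PCR, HpaI digestion and capillary electrophoresis. Bidirectional fit relative to DMSO.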

SMILES | outcome
NC(=O)c1ccccc1O | inactive
C=CCOc1c(Br)cc(Br)cc1Br | inactive
CCc1c(C(=O)O)c(=O)cnn1-c1ccc(Cl)cc1 | inactive
CCCCCCCCCCCCCCCC(=O)OCC | inactive
C=CC(=O)OCCOC1C2CCC1C1CC=CC12 (stereo not given) | inactive
C=COCCCC | inactive
O=C1CCCCCCCCCCCCCCCO1 | inactive
CCCCCCCC[N+](C)(CCCCCCCC)CCCCCCCC | inactive
CC(=O)[C@@]1(O)CC[C@H]2[C@@H]3C[C@H](C)C4=CC(=O)C=C[C@]4(C)[C@@]3(F)[C@@H](O)C[C@@]21C | inactive
O=Nc1ccc(O)cc1 | inactive
Cc1ccc(C2OC[C@@H]3OC(c4ccc(C)cc4)O[C@H]([C@H](O)CO)[C@@H]3O2)cc1 (stereo not given in full) | inactive
C1=CCCC1 | inactive
C=CC(=O)OCC(Br)CBr (stereo not given) | inactive
NNC(=O)c1cccc(C(=O)NN)c1 | inactive
CCCC(C)CCC(C)=O (stereo not given) | inactive
CCN(CCC#N)c1ccc(N=Nc2c(Cl)cc([N+](=O)[O-])cc2Cl)cc1 | inactive
COC(F)(F)C(F)(C(F)(F)F)C(F)(F)F | inactive
CCc1nccnc1C | inactive
O=[N+]([O-])c1ccc(CO)cc1 | inactive
C=C(C)CCO | inactive

SMILES | outcome
O=S(=O)(O)c1cc(S(=O)(=O)O)c2ccc3c(S(=O)(=O)O)cc(S(=O)(=O)O)c4ccc1c2c43 | inactive
CC(C)=CCC/C(C)=C\C#N | inactive
Nc1nc2ccccc2[nH]1 | inactive
CC=C1CC2C=CC1C2 (stereo not given) | inactive
CC(C)c1ccc2c(C(C)C)cc(C(C)C)c(S(=O)(=O)O)c2c1 | inactive
O=P(O)(O)Oc1ccccc1 | inactive
FC(F)=C(F)OC(F)(F)C(F)(F)C(F)(F)F | inactive
NC(=O)NNC(N)=O | inactive
CC(=O)CC(N)=O | inactive
CC(=O)OC(C)C | inactive
CCOC(=O)c1ccccc1C(=C1C=C(Br)C(=O)C(Br)=C1)c1cc(Br)c(O)c(Br)c1 | inactive
CC=CC(F)(F)C(F)(F)C(F)(F)F | inactive
C#CC1(O)CC[C@H]2[C@@H]3CCC4=CCCC[C@@H]4[C@H]3CC[C@@]21C (stereo not given in full) | inactive
CCOC(=O)NNc1nncc2ccccc12 | inactive
CCCCCCCCCCCCCCCC[N+](C)(C)CC | inactive
C[Si](C)(C)O[Si](O)(O)O | inactive
Oc1ccc(Cl)cc1Cc1cc(Cl)ccc1O | inactive
O=[N+]([O-])C1(Br)COCOC1 | inactive
COC(=O)/C=C/C(C)=C\C=C\C(C)=C\C=C\C=C(C)\C=C\C=C(C)\C=C\C(=O)O | inactive
c1ccc(CCCc2ccncc2)cc1 | inactive
